Read-out in assay [1]: TIMP metallopeptidase inhibitor 2 (TIMP2), TIMP2 (gene 7077)
Kind of assay: BSK_KF3CT_TIMP2: BioMAP Diversity Plus: KF3CT Assay for TIMP metallopeptidase inhibitor 2 (TIMP2) Biomarker Activity (AID 2283071). The note with it: primary human keratinocytes with fibroblasts; actives raise or lower the signal. The method, boiled down:
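Chemicals were dosed onto human skin primary co-cultures of keratinocytes and foreskin fibroblasts, and TIMP-2 was measured by ELISA after 24 hours. Activity in either direction was fitted relative to DMSO.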

Read-out in assay [2]: Transforming growth factor beta 1 (TGFb1), TGFB1 (gene 7040)
Put plainly: BSK_KF3CT_TGFb1: BioMAP Diversity Plus: KF3CT Assay for Transforming growth factor beta 1 (TGFb1) Biomarker Activity (AID 2283072). The conditions noted are these: primary human keratinocytes with fibroblasts; actives raise or lower the signal. The method, boiled down:
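KF3CT co-culture (keratinocytes + fibroblasts), 24 h exposure → TGF-b1 ELISA → bidirectional fit, DMSO = baseline. Parallel SRB total-protein staining (0.1% SRB, 10% TCA fixation, 560 nm) for cytotoxicity.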

Read-out in assay [3]: C-C motif chemokine 2 (Homo sapiens) (UniProt P13500)
Put plainly: BSK_KF3CT_MCP1: BioMAP Diversity Plus: KF3CT Assay for Monocyte Chemoattractant Protein 1 (MCP1/CCL2) Biomarker Activity (AID 2283073). The conditions noted are these: primary human keratinocytes with fibroblasts; actives raise or lower the signal. The method in brief: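 ELISA readout of MCP-1 after 24 h chemical dosing of a human skin primary co-culture of keratinocytes and foreskin fibroblasts. Activity was fitted in both directions against DMSO.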

Read-out in assay [4]: Matrix Metallopeptidase 9 (MMP9), MMP9 (gene 4318)
Put plainly: BSK_KF3CT_MMP9: BioMAP Diversity Plus: KF3CT Assay for Matrix Metallopeptidase 9 (MMP9) Biomarker Activity (AID 2283074).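 As to AC50: MMP9 protein level quantified by ELISA in the co-culture.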 The conditions noted are these: primary human keratinocytes with fibroblasts; actives raise or lower the signal. The method, boiled down:
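MMP-9 quantified by ELISA after 24 h chemical treatment of primary human skin keratinocyte/fibroblast co-cultures; gain or loss fitted against DMSO, with parallel SRB staining (0.1% SRB, 560 nm) for overt cytotoxicity.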

Read-out in assay [5]: urokinase plasminogen activator (uPA), PLAU (gene 5328)
Kind of assay: BSK_KF3CT_uPA: BioMAP Diversity Plus: KF3CT Assay for urokinase plasminogen activator (uPA) Biomarker Activity (AID 2283075). The conditions noted are these: primary human keratinocytes with fibroblasts; actives raise or lower the signal. The method, boiled down: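 ELISA read-out of uPA 24 h after dosing human skin keratinocytes co-cultured with foreskin fibroblasts. Signal change fitted both ways relative to DMSO; sulforhodamine B on parallel cultures marks overt cytotoxicity.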

Read-out in a further assay: CD40, CD40 (gene 958)
Kind of assay: BSK_LPS_CD40: BioMAP Diversity Plus: LPS Assay for CD40 Biomarker Activity (AID 2283076). The conditions noted are these: primary human HUVEC with PBMC; actives raise or lower the signal. The method, boiled down: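 Cells were dosed, incubated 24 h, then assayed for CD40 by ELISA. Gain or loss of signal was analysed relative to DMSO controls. The culture paired human umbilical vein endothelium with peripheral blood mononuclear cells.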

Read-out in assay [6]: E-selectin (Homo sapiens) (UniProt P16581)
Kind of assay: BSK_LPS_Eselectin: BioMAP Diversity Plus: LPS Assay for Eselectin Biomarker Activity (AID 2283077). The note with it: primary human HUVEC with PBMC; actives raise or lower the signal. The method in brief: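 Primary human vascular co-culture (endothelium plus PBMC) was dosed with chemical, then E-selectin quantified by ELISA at 24 h. Endpoint values derive from bidirectional curve fitting relative to DMSO.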

Read-out in assay [7]: Interleukin-8 (IL8), CXCL8 (gene 3576)
Put plainly: BSK_LPS_IL8: BioMAP Diversity Plus: LPS Assay for Interleukin-8 (IL8) Biomarker Activity (AID 2283078). The conditions noted are these: primary human HUVEC with PBMC; actives raise or lower the signal. The method, boiled down: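 Readout is IL-8 by ELISA, taken 24 h after compounds were added to LPS-stimulated endothelial/PBMC co-cultures. Both increases and decreases relative to DMSO control were scored through bidirectional fitting.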

Assay [8] is described as follows: BSK_LPS_SRB: Viability Assessment in the BioMAP Diversity Plus: LPS Assay (AID 2283079).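 Also: total protein by sulforhodamine B absorbance as a cytotoxicity measure; measured one day after compound addition; fitted in both directions against DMSO so loss or gain of signal counts.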 The note with it: primary human HUVEC with PBMC. The method in brief: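 Readout is SRB absorbance at 560 nm (0.1% stain, TCA-fixed parallel cultures) as a total-protein cytotoxicity measure. Cells: primary human umbilical vein endothelium plus peripheral blood mononuclear cells, 24 h after chemical exposure; DMSO served as baseline.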

Read-out in assay [9]: Interleukin-1 alpha (IL1a), IL1A (gene 3552)
Kind of assay: BSK_LPS_IL1a: BioMAP Diversity Plus: LPS Assay for Interleukin-1 alpha (IL1a) Biomarker Activity (AID 2283080). The note with it: primary human HUVEC with PBMC; actives raise or lower the signal. The method in brief: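 ELISA read-out of IL-1 alpha from a human primary vascular co-culture (endothelium plus PBMC) under LPS, sampled 24 hours post-dosing. Activity was fitted in both directions relative to DMSO controls.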

Each structure is given as a SMILES string. The source made the active and inactive calls. The calls were made as follows: active = hit-call score of the fitted dose curve at least 0.9, where 1 is the maximum; inactive = score below 0.9.

E-selectin (Homo sapiens), sequence (P16581 whole entry, looked up): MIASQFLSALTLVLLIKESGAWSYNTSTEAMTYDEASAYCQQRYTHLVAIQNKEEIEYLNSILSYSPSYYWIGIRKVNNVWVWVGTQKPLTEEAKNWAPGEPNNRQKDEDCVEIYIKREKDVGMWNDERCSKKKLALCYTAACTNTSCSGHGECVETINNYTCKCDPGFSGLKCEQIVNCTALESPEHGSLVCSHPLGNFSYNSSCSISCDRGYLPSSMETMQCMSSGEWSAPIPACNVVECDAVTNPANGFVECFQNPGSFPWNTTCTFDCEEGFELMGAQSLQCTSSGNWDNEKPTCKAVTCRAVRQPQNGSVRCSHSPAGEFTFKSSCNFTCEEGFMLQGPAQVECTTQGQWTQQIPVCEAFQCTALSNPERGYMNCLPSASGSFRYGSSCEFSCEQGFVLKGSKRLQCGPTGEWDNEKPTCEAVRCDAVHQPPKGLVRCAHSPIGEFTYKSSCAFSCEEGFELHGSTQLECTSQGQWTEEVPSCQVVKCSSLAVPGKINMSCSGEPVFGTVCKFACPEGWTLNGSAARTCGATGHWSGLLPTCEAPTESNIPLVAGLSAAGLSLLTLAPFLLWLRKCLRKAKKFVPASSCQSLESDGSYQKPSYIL

As for `ClC1=C(Cl)[C@]2(Cl)[C@@H]3[C@@H](Cl)[C@H]4O[C@H]4[C@@H]3C1(Cl)C2(Cl)Cl`, the outcome is “inactive” in assay [1]; “inactive” in assay [2]; “inactive” in assay [3]; “inactive” in [4]; “inactive” in assay [5]; “inactive” in the assay with CD40, CD40 (gene 958). The outcome in [6], in [7] and in assay [9] was inactive. The AC50 in assay [8] is 6.81 µM (active).
As for `CC(C)C(=O)OCC(C)(C)C(OC(=O)C(C)C)C(C)C` (configuration not stated), the outcome in assay [1] is “inactive”; in assay [2], “inactive”; in assay [3], “inactive”; in assay [4], “inactive”; in assay [5], “inactive”; with CD40, CD40 (gene 958), “inactive”. In addition, the outcome in assay [6], in [7], in [8] and in [9] was inactive.
Take `CCSC(=O)N(CC)C1CCCCC1`: the outcome in [1], in [2], in assay [3], in assay [4], in assay [5] and in assay [6] was inactive. For the same compound, the result in assay [7], in [8] and in assay [9] was inactive.
For `ClC1=C(Cl)[C@]2(Cl)[C@@H]3[C@@H]4C[C@@H]([C@H]5O[C@@H]45)[C@@H]3[C@@]1(Cl)C2(Cl)Cl`, the outcome in [1], in assay [2], in assay [3], in assay [4], in assay [5] and in assay [6] was inactive. In addition, the result in assay [7], in [8] and in assay [9] was inactive.
For the compound `N#Cc1ccc(N(CC(N)=O)CC(F)(F)F)cc1C(F)(F)F`, the outcome in assay [1], in assay [2], in assay [3], in assay [4], in assay [5] and in [6] was inactive. The result in assay [7], in [8] and in assay [9] was inactive.
As for `C=CC(N)=O`, the result in assay [1], in [2], in [3], in assay [4], in assay [5] and in assay [6] was inactive. The outcome in [7], in [8] and in assay [9] was inactive.
Turning to `CC(c1ccc(O)cc1)(c1ccc(O)cc1)c1ccc(O)cc1`, the AC50 in assay [1] is 13.1 µM (active); in assay [2], 11.4 µM (active); in assay [3] it was 20 µM (active); in [4], 25.2 µM (active); in assay [5], 20 µM (active); in [6], 32.7 µM (active). For the same compound, in [8], the AC50 is 23.9 µM (active). The outcome in [7] and in [9] was inactive.
In the case of `CCC(=O)O[C@H]1CC[C@H]2[C@@H]3CCC4=CC(=O)CC[C@]4(C)[C@H]3CC[C@]12C`, the AC50 in assay [1] is 30.7 µM (active); in assay [4] it was 32.4 µM (active); in assay [5] it was 32.5 µM (active); in [6], 29.4 µM (active); in assay [7], 26.5 µM (active); in [9] it was 31.9 µM (active). In addition, the result in assay [3] was inactive.
With `COc1ccc(O)c(C(C)(C)C)c1`, the result in assay [1], in assay [2], in assay [3], in [4], in assay [5] and in assay [6] was inactive. For the same compound, the outcome in [7], in assay [8] and in assay [9] was inactive.
As to `CN(C)CCO`, the outcome in assay [1], in assay [2], in assay [3], in [4], in assay [5] and in assay [6] was inactive. Besides, the result in assay [7], in assay [8] and in assay [9] was inactive.
As to `Cc1ccccc1O`, the outcome in [1], in assay [2], in [3], in assay [4], in assay [5] and in assay [6] was inactive. The result in [7], in [8] and in assay [9] was inactive.
Turning to `CCCCCCCCCc1ccc(O)cc1`, the AC50 in [1] is 14.6 µM (active); in [2] it was 13.5 µM (active); in [4], 13.2 µM (active); in assay [5], 17.2 µM (active); in [6], 29.9 µM (active); in [7], 27.6 µM (active). For the same compound, the values for the AC50 in assay [8] and in assay [9] were 23.1 µM (active) and 22 µM (active), respectively.
Take `Cc1ccccc1CO[C@@H]1C[C@@]2(C(C)C)CC[C@]1(C)O2`: the outcome in [1], in assay [2], in assay [3], in [4], in assay [5] and in assay [6] was inactive. In addition, the outcome in assay [7], in [8] and in assay [9] was inactive.
`CCCCCCCCOC(=O)c1ccccc1C(=O)OCCCCCCCC`: the result in assay [1], in assay [2], in assay [3], in assay [4], in [5] and in assay [6] was inactive. Also, the result in [7], in [8] and in assay [9] was inactive.
Take `CCOP(=S)(OCC)SCSC(C)(C)C`: the result in assay [1], in assay [2], in assay [3], in [4], in [5] and in [6] was inactive. The result in [7], in assay [8] and in assay [9] was inactive.
In the case of `Cc1ccc(O)c(C)c1`, the result in assay [1], in [2], in [3], in assay [4], in [5] and in assay [6] was inactive. Also, the result in assay [7], in assay [8] and in assay [9] was inactive.
As to `CN(C)c1nc(=O)n(C2CCCCC2)c(=O)n1C`, the result in [1], in assay [2], in assay [3], in assay [4], in assay [5] and in assay [6] was inactive. Further, the outcome in [7], in assay [8] and in assay [9] was inactive.

As a reminder, the AC50 is the concentration giving half of the maximal activity seen.

(Values after PubChem BioAssay (EPA / NIEHS).)
